# In article PMC4336329 (PLoS ONE, 2015):
# Hit rate of the full screen: of about 310,000 compounds, about 14,000 (4.5%) showed an effect of 50% or more. Effects have a minus sign here. For the sample, strong results were picked, then their nearest neighbours and some compounds at random.
# Target: human ether-à-go-go-related gene (hERG) potassium channel (human, UniProt Q12809)
# Assay: primary screen, population patch clamp on CHO cells stably expressing hERG; higher = less effect of the substance
# 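Further: peak tail current of the secondary pulse compared with the same well before compound.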
# Sequence of human ether-à-go-go-related gene (hERG) potassium channel (Q12809 whole entry, looked up): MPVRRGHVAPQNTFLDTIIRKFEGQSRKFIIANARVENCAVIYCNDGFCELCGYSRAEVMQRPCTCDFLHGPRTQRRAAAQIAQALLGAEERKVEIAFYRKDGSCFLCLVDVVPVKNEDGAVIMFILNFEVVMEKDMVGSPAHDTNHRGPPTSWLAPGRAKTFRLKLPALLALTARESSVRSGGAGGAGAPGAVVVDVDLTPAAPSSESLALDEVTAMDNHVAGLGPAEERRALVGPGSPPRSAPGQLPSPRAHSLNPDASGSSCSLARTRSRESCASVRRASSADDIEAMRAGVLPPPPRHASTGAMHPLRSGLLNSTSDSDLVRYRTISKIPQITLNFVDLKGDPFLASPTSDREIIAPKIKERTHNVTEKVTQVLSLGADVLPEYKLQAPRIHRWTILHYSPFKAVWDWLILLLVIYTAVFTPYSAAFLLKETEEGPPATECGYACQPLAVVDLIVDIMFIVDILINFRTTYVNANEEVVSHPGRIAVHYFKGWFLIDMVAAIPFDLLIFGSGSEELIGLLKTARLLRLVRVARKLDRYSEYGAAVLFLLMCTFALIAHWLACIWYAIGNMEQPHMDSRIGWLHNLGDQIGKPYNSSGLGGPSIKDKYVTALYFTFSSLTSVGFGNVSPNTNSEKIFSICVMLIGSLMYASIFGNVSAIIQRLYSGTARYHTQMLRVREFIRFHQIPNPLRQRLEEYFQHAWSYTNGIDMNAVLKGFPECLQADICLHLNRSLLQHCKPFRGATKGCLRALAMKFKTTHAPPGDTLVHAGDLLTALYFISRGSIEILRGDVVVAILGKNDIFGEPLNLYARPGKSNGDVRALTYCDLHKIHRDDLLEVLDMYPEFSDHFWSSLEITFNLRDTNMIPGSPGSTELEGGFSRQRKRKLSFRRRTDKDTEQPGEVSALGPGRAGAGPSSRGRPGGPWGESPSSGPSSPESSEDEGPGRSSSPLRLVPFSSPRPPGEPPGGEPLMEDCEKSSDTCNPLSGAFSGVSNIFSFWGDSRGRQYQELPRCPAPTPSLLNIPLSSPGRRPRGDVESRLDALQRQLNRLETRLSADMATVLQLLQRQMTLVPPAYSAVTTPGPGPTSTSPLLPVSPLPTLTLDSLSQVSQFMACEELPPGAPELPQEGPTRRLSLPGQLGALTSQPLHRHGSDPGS
row,SMILES,"hERG current change (%, negative = inhibition) at 10uM [%]"
1,CCOC(=O)C1CCN(C(=O)/C=C/c2ccccc2)CC1,-16.8
2,COc1ccc(CN2CCNC(=O)C2CC(=O)NCCCC2CCCC2)c(C)c1C (centres unmarked),5.39
3,COc1cc2c(c(O)c1OC)C(=O)C(OC)CCC2 (centres unmarked),-3.32
4,O=C(Nc1ccc2snnc2c1)N1CCN(c2ccccc2)CC1,-57.2
5,CCc1cccc(NC(=O)COC(=O)C2CCN(c3ccc(C(F)(F)F)cn3)CC2)c1,-4.68
6,Cc1cccc(NC(=O)CC2NCCNC2=O)c1 (centres unmarked),8.94
7,O=c1c(C(c2nnnn2C2CCCCC2)N2CCCCC2)coc2ccc(Cl)cc12 (centres unmarked),0.931
8,CCn1cc(S(=O)(=O)N2CCCC2)cn1,8.1
9,COc1ccc(C(=O)NC(=S)NNC(=O)c2ccccc2C)cc1,17.7
10,Cc1ccc(NS(=O)(=O)c2ccc(C3CCCCC3)cc2)cc1,-10.3
11,CCOC(=O)C1CCN(C(=O)c2ccc(OCC(=O)Nc3cccc(C(F)(F)F)c3)c(OC)c2)CC1,-61.9
12,COc1cc(OC)c2c(-c3ccccc3)cc(=O)oc2c1C(CCN1CCCCC1)c1ccc(N(C)C)cc1 (centres unmarked),-25
13,CC(=O)N1CCN(c2ccc(NC(=O)c3ccc(C(C)(C)C)cc3)cc2)CC1,0.16
14,CN1C(=O)C(=Cc2cc([N+](=O)[O-])ccc2N2CCCCC2)C(=O)N(C)C1=O,19.3
15,C=CCN(c1ccc(C(=O)NCCCn2ccnc2)cc1)S(C)(=O)=O,12.3
16,CCOC(=O)N1CCN(C(=O)/C(=C/c2ccc(N(C)C)cc2)NC(=O)c2ccccc2)CC1,-45.6
17,O=S(=O)(Nc1ccccc1O)c1cccc2cccnc12,8.14
18,CCOC(=O)c1cnn(C)c1NC(=O)c1ccc(Cl)cc1Cl,-24.5
19,Cc1ccc(/C=C/C(=O)N2CCCC(C)C2)cc1 (centres unmarked),-8.25
20,Cl.O=C(NCCCn1ccnc1)c1ccc(S(=O)(=O)N2CCOCC2)cc1,8.09
21,COc1ccc(-c2csc(N3CCN(c4cc5c(cc4Cl)nc(-c4ccncc4)n5CCOCCO)CC3)n2)cc1,12.6
22,COc1cc(CNCCN2CCOCC2)ccc1OCc1c(Cl)cccc1Cl.Cl,-50.6

row,SMILES,"hERG current change (%, negative = inhibition) at 10uM [%]"
1,COc1ccc(OC)c(NC(=O)C23CC4CC(C2)CC(n2cnc(Br)n2)(C4)C3)c1,-41.2
2,NC1=NC(=O)/C(=C\c2ccc(-c3ccc(Cl)cc3)o2)S1,9.15
3,CN(CC(=O)Nc1ccc(F)cc1)C(=O)COC(=O)c1cc([N+](=O)[O-])ccc1N1CCOCC1,-64.3
4,CCOc1cc2[nH]c(=S)n(CCCN3CCCC3=O)c(=O)c2cc1OCC,-23.5
5,CC(=O)c1ccc(N2CCN(C(=O)c3cn(Cc4ccccc4)nc3-c3cccnc3)CC2)c(F)c1,-50.2
6,O=C(c1cc(-c2ccc(O)cc2)on1)N1CCCc2ccccc21,-29.5
7,Cc1cc(C(C)(C)CC(C)(C)C)ccc1OCCOCC[N+](C)(C)Cc1ccccc1.[Cl-],-80.9
8,O=C(c1cccc([N+](=O)[O-])c1)N1CCN(Cc2ccccc2)CC1,-9.31
9,COc1ccccc1C(CNC(=O)c1cccc(NS(=O)(=O)c2ccc(Br)cc2)c1)N(C)C (centres unmarked),-51.7
10,OCCC1CN(Cc2cccn2-c2ncccn2)CCN1C1CCCC1 (centres unmarked),-6.11
11,Cc1ccc(CN(C(=O)COc2ccc(Br)cc2)C2CCS(=O)(=O)C2)o1 (centres unmarked),-33.5
12,Cc1ccc(-c2cnn(-c3cccc([N+](=O)[O-])c3)c2N)cc1,-24.1
13,COCc1c(C(=O)N2CCN(Cc3c(F)cccc3Cl)CC2)oc2ccccc12,-12.2
14,N#Cc1ccccc1OCC(=O)NNC(=O)c1ccncc1,9.65
15,O=C(NC(=S)N1CCOCC1)c1ccc(F)cc1,24.4
16,Cc1ccc(Cc2nnc3n(-c4cccc(C)c4)nc(C(=O)c4ccccc4)n3c2=O)cc1,-3.85
17,O=C(Nc1ccc(Cl)cc1F)c1cc(S(=O)(=O)N2CCCCC2)ccc1F,-0.146
18,C=CCc1cc(C=O)cc(OCC)c1OCc1ccc(Cl)cc1,31.4
19,COc1ccc(CC2(CO)CCN(Cc3cnn(-c4ccc(F)cc4)c3)CC2)cc1,-76.4
20,CCN1CCN(CCOc2cccc(Cl)c2Cl)CC1.O=C(O)C(=O)O,-3.27
21,Cc1ccc(OCC(=O)N(Cc2ccco2)C2CCS(=O)(=O)C2)cc1C (centres unmarked),-38.8
22,Nc1cc2c(cc1[N+](=O)[O-])OCCOCCOCCO2,0.413
